A selection: hits, their analogues and other compounds. The true share with any hit is near 4.3%.
CHOP inh = CHOP inhibition in unfolded protein response. inhibition, % at 10 µM. AID 2732. 220,000 tested, 3.8% active. CHO-K1 CHOP-promoter luciferase, tunicamycin-induced, 15-18 h;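 active = compounds that reduced the stress-induced luciferase reporter signal by more than about 70% of percent inhibition, limit read from the data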
CF NFkB block = blocks PAF-induced NF-kB reporter in cystic fibrosis cells; AID 588850; KKLEB NF-kB-GFP reporter, GFP fluorescence overnight; inhibition, % at 5 µM; 360,000 tested, 0.86% active;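 active = at least 50% inhibition at 5 µM, scaled per plate between neutral and stimulator controls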;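 also: PAF is a Pseudomonas aeruginosa culture filtrate used as stimulus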
Peg3 promoter = inhibitors of Peg3 promoter; HeLa PEG-Prom luciferase reporter, luminescence, overnight; 360,000 tested, 1.7% active; inhibition, % at 20 µM;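 active = inhibition of at least 50% at 20 µM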
HIF-2a inh = inhibitors of HIF-2a | 786-0 RCC cells HIF-2a reporter, luciferase luminescence, overnight | inhibition, % at 18.8 µM | 360,000 tested, 0.72% active;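 active = inhibition of the luminescence signal of 40% or more relative to plate controls, in a single-dose primary screen at 18.75 µM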
KKLEB cytotox = counter-screen for CF NF-kB inhibitors: cytotoxicity | KKLEB CF airway cells viability, ATPlite luminescence, overnight; active compounds read low; cells stimulated with P. aeruginosa culture filtrate | activity change (cytotoxicity), % at 5 µM | 360,000 tested, 0.36% active;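 active = corrected activity change at or below -50% at 5 µM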
TRPM1 prom inh = MITF TRPM1 promoter inhibition in SK-MEL-5 cells. 330,000 tested, 0.83% active. SK-MEL-5 TRPM1 promoter luciferase, 24 h. inhibition, % at 12.5 µM;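 active = mean inhibition across replicates of 60% or more, whatever share of single replicates reaches that level; inconclusive = some that reach 60%, reason not given; inactive = mean inhibition across replicates below 60%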
Of the large screens only hits and unclear results are named; the others gave an inactive call.

Cc1cc(C)cc(N2C(=O)NC(=O)/C(=C/c3cccn3-c3ccc(Cl)cc3)C2=O)c1	CF NFkB block 61, Peg3 promoter 99, HIF-2a inh 43
Cc1cccc(N2C(=O)NC(=O)/C(=C\c3cccn3-c3ccc(Cl)cc3)C2=O)c1	Peg3 promoter 104, TRPM1 prom inh inconclusive
O=C1CC(=O)N(c2ccccc2)C(=O)N1	none (no result: CHOP inh)
COC1/C=C/C=C(\C)Cc2cc(O)c(Cl)c(c2)N(C)C(=O)CC(OC(=O)C(C)C)C2(C)OC2C(C)C2CC1(O)NC(=O)O2 (stereo unspecified)	CF NFkB block 58 (no result: CHOP inh)
CC1=C(C)CC2(CC1)C(=O)NC(=O)NC2=O	Peg3 promoter 61 (no result: CHOP inh)
CCOc1ccccc1OCC(=O)Nc1ccc(Cl)cc1C(=O)c1ccccc1	none
CCN1C[C@]2(COC)CC[C@H](O)[C@]34C1[C@](O)([C@@H](OC)[C@H]23)[C@@]1(O)C[C@H](OC)[C@H]2C[C@@H]4[C@@H]1[C@H]2OC	none (no result: CHOP inh)
Oc1c(Cl)cccc1Cc1cc(Cl)cc(Cl)c1O	CF NFkB block 61 (no result: CHOP inh)
CCOc1ccccc1-n1c(O)c(C=NCCCN(CC)CC)c(=O)[nH]c1=O	none
COc1cc2nc(N3CCN(C(=O)c4ccco4)CC3)nc(N)c2cc1OC	Peg3 promoter 56
NC(=O)c1cn(C2OC(CO)C(O)C2O)c2ncnc(N)c12 (stereo unspecified)	CHOP inh 105, CF NFkB block 89, Peg3 promoter 93, HIF-2a inh 67, KKLEB cytotox -83, TRPM1 prom inh 84
CCCCn1c(=O)c(C(=O)Nc2ccccc2S(N)(=O)=O)c(O)c2ccccc21	CHOP inh 77
CCOC(=O)[C@]12Cc3cc(OC)ccc3[C@H]1N(C)C(=O)c1cc(OC)ccc12	none (no result: CHOP inh, CF NFkB block, Peg3 promoter, KKLEB cytotox, TRPM1 prom inh)
CCOC(=O)[C@]12Cc3ccccc3[C@H]1N(C(C)C)C(=O)c1ccccc12	none (no result: CHOP inh, CF NFkB block, Peg3 promoter, KKLEB cytotox, TRPM1 prom inh)
CC(C)c1oc(=O)cc2c1[C@@H](O)[C@H]1OC(=O)[C@@]3(C)C[C@@H](O)[C@@H](O)[C@@]2(C)C13 (stereo partly specified)	Peg3 promoter 91, TRPM1 prom inh 64
O=[N+]([O-])c1ccc(N(CCO)CCO)c2c1no[n+]2[O-]	Peg3 promoter 99, HIF-2a inh 51 (no result: CHOP inh, TRPM1 prom inh)
CN(C)c1ccc(C=C2C(=O)NC(=S)NC2=O)cc1	Peg3 promoter 89 (no result: CHOP inh)
C#C[C@]1(O)CC[C@H]2[C@@H]3CCC4=Cc5nc6nc7ccccc7n6cc5C[C@]4(C)[C@H]3CC[C@@]21C	Peg3 promoter 66 (no result: CHOP inh)
COC(=O)C1=C(C(=O)OC)SC2(S1)C(C(=O)OC)=C(C(=O)OC)Sc1c2ssc1=O	CF NFkB block 113, Peg3 promoter 111, HIF-2a inh 88, KKLEB cytotox -69, TRPM1 prom inh 101 (no result: CHOP inh)
CC(=O)Nc1nnc(CCN(CCc2nnc(NC(C)=O)s2)[N+](=O)[O-])s1	none
C/C(=N\Nc1ccccc1)c1c(O)n(C)c(=O)n(C)c1=O	none
CN1CCN(C(=O)O[C@H]2c3nccnc3C(=O)N2c2ccc(Cl)cn2)CC1	none (no result: CHOP inh)
CN1CCN(c2ccc([N+](=O)[O-])c3no[n+]([O-])c23)CC1	CHOP inh 107, CF NFkB block 59, Peg3 promoter 102, HIF-2a inh 61, KKLEB cytotox -56, TRPM1 prom inh 86
CCNC(=O)[C@H]1O[C@@H](n2cnc3c(N)ncnc32)[C@H](O)[C@@H]1O	none
CN(N=O)c1cc(O)ccc1O	none (no result: CF NFkB block, Peg3 promoter, HIF-2a inh, KKLEB cytotox, TRPM1 prom inh)
Nc1ccc(C2(c3ccc(N)cc3)c3ccccc3-c3ccccc32)cc1	CF NFkB block 75, KKLEB cytotox -57
CC(C(=O)c1c[nH]c2ccccc12)N1CCN(C(=O)c2ccco2)CC1 (stereo unspecified)	none
CC1CCC[C@H](O)CCCCCc2cc(O)cc(O)c2C(=O)O1 (stereo partly specified)	none
NC1CC1c1ccccc1 (stereo unspecified)	none (no result: CF NFkB block, Peg3 promoter, HIF-2a inh, KKLEB cytotox, TRPM1 prom inh)
CCOC(=O)[C@]12Cc3cc(C)ccc3[C@H]1N(Cc1ccccc1)C(=O)c1cc(OC)ccc12	none (no result: CHOP inh, CF NFkB block, Peg3 promoter, KKLEB cytotox, TRPM1 prom inh)
O=c1[nH]c(=S)n(C2CC2)c(O)c1C=Nc1ccc2c(c1)OCO2	none
CCN(CC)c1ccc(C=C2C(=O)NC(=S)NC2=O)cc1	CF NFkB block 66, Peg3 promoter 104, HIF-2a inh 68
CC(C)(O)/C=C/C(=O)C(C)(O)C1C(O)CC2(C)C3CC=C4C(C=C(O)C(=O)C4(C)C)C3(C)C(=O)CC12C (stereo unspecified)	CF NFkB block 86, Peg3 promoter 99, HIF-2a inh 91, KKLEB cytotox -62 (no result: CHOP inh, TRPM1 prom inh)
CCCCCn1c(=O)c(C(=O)Nc2cnccn2)c(O)c2ccccc21	CHOP inh 104, TRPM1 prom inh 66
O=C(O)C1C2CCC(O2)C1C(=O)NC1CCCCC1 (stereo unspecified)	none
N#Cc1cn(C2OC(CO)C(O)C2O)c2ncnc(N)c12 (stereo unspecified)	CF NFkB block 96, Peg3 promoter 96 (no result: CHOP inh)
C[C@]12CCC3C(CC[C@H]4C[C@@H](O)CC[C@]34C)C1CC[C@@H]2OC(=O)[C@H](N)CCCCN (stereo partly specified)	Peg3 promoter 87 (no result: CHOP inh)
COC(=O)C1=C(c2cccc(OC)c2OC)C[C@@H]2CC[C@H]1N2C(=O)NC(C)C	none (no result: CHOP inh)
CCCCCn1c(=O)c(C(=O)Nc2nc(CC(=O)OCC)cs2)c(O)c2ccccc21	CHOP inh 92
CCCCCn1c(=O)c(C(=O)Nc2ccccc2S(N)(=O)=O)c(O)c2ccccc21	CHOP inh 82
NC(N)=NOCC[C@H](N)C(=O)O	none (no result: CF NFkB block, Peg3 promoter, HIF-2a inh, KKLEB cytotox, TRPM1 prom inh)
O=C(COC(=O)c1cccc(O)c1)Nc1ccc(Cl)cc1C(=O)c1ccccc1	CHOP inh 80
CC(=O)OC(C)(C)/C=C/C(=O)[C@](C)(O)C1[C@H](O)C[C@@]2(C)C3CC=C4C(C[C@H](O)C(=O)C4(C)C)[C@]3(C)C(=O)C[C@]12C (stereo partly specified)	CF NFkB block 84, Peg3 promoter 104, HIF-2a inh 72, KKLEB cytotox -89, TRPM1 prom inh 91 (no result: CHOP inh)
N=Cc1c(O)n(-c2ccc(C34CC5CC(CC(C5)C3)C4)cc2)c(=O)[nH]c1=O	CHOP inh 81
CC1Cc2cc3c(cc2C(c2ccc(N)cc2)=NN1)OCO3 (stereo unspecified)	none (no result: CF NFkB block, Peg3 promoter, HIF-2a inh, KKLEB cytotox, TRPM1 prom inh)
CC1=CC(C)CC(C)OC(=O)CC(c2ccc(O)cc2)NC(=O)C(Cc2c(Br)[nH]c3ccccc23)N(C)C(=O)C(C)NC(=O)C(C)C1 (stereo unspecified)	CF NFkB block 91, Peg3 promoter 76, KKLEB cytotox -81, TRPM1 prom inh 81 (no result: CHOP inh)
CC(C)c1ccc(N=Cc2c(O)n(C3CC3)c(=S)[nH]c2=O)cc1	CHOP inh 84
Cc1nc2c(=O)n(C)c(=O)nc-2n(C)n1	CF NFkB block 77, Peg3 promoter 105, HIF-2a inh 81, KKLEB cytotox -74, TRPM1 prom inh 110 (no result: CHOP inh)

Screening data as filed in PubChem BioAssay.
